Screening data deposited in PubChem by National Center for Advancing Translational Sciences (NCATS).
This is a sample that favours compounds with a hit; in the whole collection about 12% have one here.
JMJD2A Tudor – inhibitors of human JMJD2A Tudor domain; O75164; AlphaScreen JMJD2A-Tudor / H3K4me3 peptide binding; Potency, µM (highest dose often 114 µM), for inactives: at the top dose activity change, negative = inhibition, usual class: inhibitors; 390,000 tested, 4.4% active; AID 504339; also: potency is read from the fitted curve at half-maximal effect; % is scaled to controls: 0 for no effect and ±100 for the full control effect; nearly all actives have a fitted effect of over 50% in size
PLK1 PBD inh – blocks phosphopeptide binding to human PLK1 polo-box domain. Potency, µM, for the others: max response, negative = inhibition, usual class: inhibitors. 360,000 tested, 2.8% active. AID 720504. P53350. Plk1 PBD binding of FITC phosphopeptide, fluorescence polarization; also: potency is read from the fitted curve at half-maximal effect; series mostly up to about 57 µM; % is scaled to controls: 0 for no effect and ±100 for the full control effect; nearly all actives have a fitted effect of over 65% in size
BAZ2B block – inhibitors of human BAZ2B bromodomain; AlphaScreen BAZ2B-H3K14Ac peptide displacement; 360,000 tested, 4.4% active; Potency, µM (series often up to 114 µM), for the others: at the highest dose activity change, negative = inhibition, most hits filed as inhibitors; Q9UIF8; AID 504333; also: potency is read from the fitted curve at half-maximal effect; % is scaled to controls: 0 for no effect and ±100 for the full control effect; nearly all actives have a fitted effect of over 60% in size
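Multi-concentration screen (max 110 uM) measuring displacement of acetylated histone H3 peptide from BAZ2B by AlphaScreen, using 50 nM protein, 50 nM peptide and 10 ug/mL streptavidin donor plus Ni-chelate acceptor beads.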
PI5P4Ka inh – PI5P4K alpha (human) kinase inhibition | P48426 | PI5P4Kalpha enzyme, ADP-Glo luminescence, 60 min; stronger effect = lower value | max response, % | 330,000 tested, 1.2% active; active = max response of -50% or lower; inconclusive = between -30% and -50%; inactive = -30% or higher; also: value at the top dose of about 77 µM; % is scaled to controls: 0 for no effect and ±100 for the full control effect
Target sequence (P48426 whole entry, looked up): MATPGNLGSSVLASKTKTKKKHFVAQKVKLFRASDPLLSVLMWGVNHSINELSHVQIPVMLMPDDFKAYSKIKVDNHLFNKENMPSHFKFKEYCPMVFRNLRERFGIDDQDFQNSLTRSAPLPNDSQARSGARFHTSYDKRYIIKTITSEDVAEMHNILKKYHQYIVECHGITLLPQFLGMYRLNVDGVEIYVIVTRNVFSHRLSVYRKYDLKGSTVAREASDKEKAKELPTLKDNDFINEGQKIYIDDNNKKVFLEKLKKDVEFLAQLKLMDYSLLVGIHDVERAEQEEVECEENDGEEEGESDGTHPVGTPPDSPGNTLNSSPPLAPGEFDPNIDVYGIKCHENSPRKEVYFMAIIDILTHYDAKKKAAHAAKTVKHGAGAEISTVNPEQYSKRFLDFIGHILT
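Luminescence from ADP-Glo served as readout of PI5P4Kalpha activity in a qHTS format. Reaction: enzyme, substrate, compound, ATP at 5 microM final, 60 min at RT.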
G9a block – inhibitors of human histone lysine methyltransferase G9a; Q96KQ7; G9a H3K9 monomethylation, AlphaScreen, 2 h; Potency, µM (titrated, usually from 102 µM), inactives show at the highest dose activity, negative = inhibition, most hits filed as inhibitors; 350,000 tested, 8.8% active; AID 504332; also: potency is read from the fitted curve at half-maximal effect; % is scaled to controls: 0 for no effect and ±100 for the full control effect; nearly all actives have a fitted effect of over 75% in size
Target sequence (Q96KQ7 913-1193 limits assumed): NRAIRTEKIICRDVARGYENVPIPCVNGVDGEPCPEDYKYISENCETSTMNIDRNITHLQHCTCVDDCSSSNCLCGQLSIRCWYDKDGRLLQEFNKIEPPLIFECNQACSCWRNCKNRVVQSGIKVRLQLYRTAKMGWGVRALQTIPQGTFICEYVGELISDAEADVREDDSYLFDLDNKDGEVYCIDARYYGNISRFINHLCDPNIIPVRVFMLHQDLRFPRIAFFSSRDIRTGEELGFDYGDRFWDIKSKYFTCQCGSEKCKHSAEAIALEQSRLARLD
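G9a (20 nM) preincubated 15 min RT with compounds, then 500 nM biotinylated H3K9 peptide and 20 uM SAM added; 2 h RT reaction. Monomethyl-H3K9 product detected by AlphaScreen with anti-H3K9me1 antibody, streptavidin donor and anti-rabbit IgG acceptor beads.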
HP1b chromo inh – blocks HP1-beta chromodomain binding to methylated histone tails. AID 540317. Potency, µM (highest dose often 114 µM), for inactives: at the highest dose activity change, negative = inhibition, actives largely listed as inhibitors. 390,000 tested, 0.56% active. AlphaScreen HP1-beta / biotin-H3K9me3 peptide binding. P83916; also: potency is read from the fitted curve at half-maximal effect; nearly all actives have a fitted effect of over 70% in size
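Compound inhibition of the preformed complex between 50 nM HP1-beta and 50 nM biotinylated H3K9me3 peptide was read by AlphaScreen. Buffer was PBS pH 7.4 with 0.01% Tween-20. Incubations ran 30 min at room temperature, with 10 ug/mL donor/acceptor beads.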
* = called active by the depositor; ? = inconclusive; · = not tested or not shown; ! = not confirmed by another sample; [ ] = another dose, or the depositor's remark. Unless noted, calls follow the shape of the dose curve; as a rule, active = well fitted curve in the direction sought with a large enough effect; inconclusive = small, poorly fitted or top-dose-only effect, or another doubt; inactive = no such curve, though single readings can be large; an effect the other way counts as inactive or inconclusive.

SMILES	JMJD2A Tudor	PLK1 PBD inh	BAZ2B block	PI5P4Ka inh	G9a block	HP1b chromo inh
O=C1[C@@H]2C[C@@H]3C[C@H]1C[C@@](O)(C3)C2	·	·	·	·	-6%[12.7 µM]	·
COCCN1C(=O)CCC1(C)c1nnnn1-c1ccc2ccccc2c1 (stereo not drawn)	·	-5%	·	-1	·	·
CN(C)c1cccc(C(=O)NCc2ccccc2Cl)c1	?	-11%	50µM*	-2	-47%	-2%
COc1ccc(N2CCN(S(=O)(=O)c3ccc(OC)c(C(=O)N4CCCC4)c3)CC2)cc1	-6%	4%	-6%	11	79µM*	11%
COc1ccc(/C=C2\C(=O)NC(=S)N2C(=O)c2ccc(F)cc2)cc1	?	43%	56µM*	-63*	?	-2%
COc1ccc(-c2cn(Cc3ccc(C(N)=O)cc3)c(-c3ccncc3)n2)cc1	-25%	-13%	-11%	-2	13%[2.33 µM]	13%
C/C(=N\O)c1ccc2c3c([nH]c2c1)CCCC3	?	-12%	40µM*	7	?	-15%
COc1ccc(/C=C/C(=O)NC(=S)Nc2ccc(S(=O)(=O)Nc3cc(OC)ncn3)cc2)cc1	-20%	?	-20%	-11	40µM*	7%
N#CC(C#N)=C1SC(=Nc2ccccc2)C(=Nc2ccccc2)N1c1ccccc1	?	-8%	·	6	·	?
CCC(C(=O)NCc1ccccc1)n1ncn2c(cc3occc32)c1=O (stereo not drawn)	0%	·	-1%	·	?	32%
O=C(c1coc(=O)c(Br)c1)N1CCCc2ccccc21	40µM*	0%	22µM*	?	18µM*	-34%
O=S(=O)(Nc1cccc2nsnc12)c1ccccc1	-19%	-6%	3%	·	-2%[59 µM]	7%
CC(NC1CCCC1)C(=O)Nc1ccccc1-c1ccccc1 (stereo not drawn)	2µM*	-2%	79µM*	·	?	?
Cc1c(O)ccc(/C(Cc2ccc3ccccc3n2)=N\O)c1O	-31%	0%	?	·	3%[12.7 µM]	10%
Cc1c(Nc2scc(-c3ccccc3)[n+]2-c2ccccc2)c(=O)n(-c2ccccc2)n1C	56µM*	-13%	50µM*	-14	28µM*	?
Cc1ccc(CNC(=O)/C=C/[C@H]2O[C@@H](n3cc(C)c(=O)[nH]c3=O)C[C@@H]2O)o1	·	-13%	·	0	·	·
Cc1ccc(Cn2c(/C=C/c3ccco3)nc3ccccc32)cc1	-1%	-2%	?	-64*	40µM*	11%
CN(CC(=O)Nc1cccc(F)c1)C(=O)c1cc(-c2cccs2)nn1-c1ccccc1	-23%	-11%	?	5	50µM*	14%
O=S(=O)(NCc1ccccn1)c1cccc2nsnc12	?	3%	?	-3	20µM*	27%
NNC1=N[C@H]2CS(=O)(=O)C[C@H]2S1	8.9µM*	-4%	-5%	0	9%[59 µM]	10%
Cc1ccc(NC(=O)c2ncn(CCCNCc3ccccn3)n2)cc1C	-27%	-24%	·	0	·	35%
CCOC(=O)c1c(C)[nH]c(N=Nc2ccccc2)c1C	56µM*	-2%	35µM*	-5	40µM*	40µM*
CCC1NC(C(=O)O)Cc2c1[nH]c1ccccc21 (stereo not drawn)	-14%	-19%	-12%	-20	-4%[12.7 µM]	-14%
OCCNc1nc(-c2ccccc2)c2cc(Br)ccc2n1	21%	-11%	0%	1	16%[59 µM]	153%
CC(C)(C)S(=O)N1Cc2cc(C(=O)N3CCc4ccccc4C3)nc(-c3cccc(-c4cccnc4)c3)c2[C@@H]1CCO (stereo partly drawn)	·	-28%	·	?	·	·
SMILES	JMJD2A Tudor	PLK1 PBD inh	BAZ2B block	PI5P4Ka inh	G9a block	HP1b chromo inh
O=C(Oc1cccc([N+](=O)[O-])c1)c1ccc2c(=O)n3c(nc2c1)CCC3	?	-25%	50µM*	?	7%[12.7 µM]	-11%
CCC1=Nc2ccccc2NC2=C1C(=O)CCC2	-38%	-20%	50µM*	-22	?	2%
CC(O)(c1cccnc1)c1nc(-c2ccc(S(C)(=O)=O)cc2)cs1 (stereo not drawn)	·	3%	·	-4	·	·
Cc1ccc(C(=O)OCC(=O)Nc2ccc3c(c2)OCO3)cc1S(=O)(=O)N1CCOCC1	-13%	-4%	-9%	-18	5%[0.501 µM]	2%
CCOc1ccccc1NC(=O)C(NCCc1ccc(OC)cc1)c1ccccc1 (stereo not drawn)	24%	5%	50µM*	12	·	83%
O=C(O/N=C\c1ccc(N2CCCCC2)c([N+](=O)[O-])c1)c1ccc(Cl)cc1Cl	?	-9%	?	-1	40µM*	?
CCc1cc(/C(Cc2csc(C)n2)=N/O)c(O)cc1O	-13%	-1%	-34%	4	15%[2.33 µM]	29%
CCOC(=O)C1CCCN(CC(=O)c2ccc(F)cc2)C1 (stereo not drawn)	3.5µM*	-4%	20µM*	-7	?	?
CCOC(=O)CN1C(=O)S/C(=C/c2ccc(N3CCCCC3)o2)C1=O	50µM*	73%	-7%	-4	3.2µM*	17%
O=C(NNS(=O)(=O)c1ccc(F)cc1)c1ccccc1O	2%	4%	?	2	32µM*	24%
COc1ccc(NC(=O)c2ccccc2)cc1	-27%	-12%	-23%	-2	-1%[0.501 µM]	16%
COc1ccc(C2NN=C(c3ccc(C)cc3)S2)cc1OC (stereo not drawn)	-4%	24µM*	-5%	-5	13µM*	23%
N#Cc1ccc(C(=O)OCC(=O)N2CCCCCC2)cc1	-10%	-10%	0%	6	22µM*	7%
O=C(NC1CC1)C1CCN(S(=O)(=O)c2cc(Cl)ccc2Cl)CC1	-2%	0%	56µM*	4	13µM*	26%
CC(C)C[C@H]1CNC(=O)C(=O)N1CC1CCN(CCc2ccc(-c3ccccc3)cc2)CC1	-20%	-2%	·	1	·	31%
O=[N+]([O-])c1ccc(O)c(Nc2c([N+](=O)[O-])ccc3nonc23)c1	?	-17%	50µM*	?	50µM*	-24%[57 µM]
COc1cc(C2NC(=O)NC3=C2C(=O)OC3)cc(OC)c1OC (stereo not drawn)	-7%[11.4 µM]	30µM*	-3%	-1	-9%[59 µM]	-7%
Nc1ccc2c(c1)Cc1cc(N)c(Br)cc1-2	50µM*	-3%	·	9	·	?
c1ccc(CN2CCC(N3CCN(Cc4ccc5c(c4)OCO5)CC3)CC2)cc1	-2%	6%	1%	16	-9%[59 µM]	10%
Cc1oc(-c2cccs2)nc1CS(=O)CC(=O)NCCc1ccccc1 (stereo not drawn)	-26%	?	-25%	-16	50µM*	21%
COc1cccc(NC(=O)COC(=O)c2ccccc2SCC(=O)N2CCCC2)c1	-13%	-9%	7%	-8	7%[0.501 µM]	25%
COc1ccc(NC(=O)C2(C)CCN2CC2CCCCC2)cc1OC (stereo not drawn)	·	-15%	·	-5	·	·
CCCOC(=O)c1c(NC(=O)C(C)Sc2nc(-c3ccccc3)cc(C(F)(F)F)n2)sc(C(=O)N(C)C)c1C (stereo not drawn)	-14%	·	-1%	·	11µM*	10%
Cc1c([N+](=O)[O-])cc(C(=O)Oc2cccc(C(=S)N3CCOCC3)c2)cc1[N+](=O)[O-]	-31%	?	?	4	16µM*	13%
CSCC[C@H](NC(=O)COc1cc2c(c3oc(=O)c(C)c(C)c13)CCC(C)(C)O2)C(=O)O	?	30µM*	0%	-9	12%	3%
